# Assay results from PubChem BioAssay (EPA / NIEHS).
# Where “and” joins values, the source holds several entries; their conditions need not be identical. Equal entries are not always repeated. A structure can be active in one record and inactive in another. Calls of active or inactive are those of the source. Rule for the calls: active = hit-call score of the fitted dose curve at least 0.9, where 1 is the maximum; inactive = score below 0.9.
# Biological target: Transcription factor E2F1 (Homo sapiens) (UniProt Q01094)
# Sequence (Q01094 whole entry, looked up): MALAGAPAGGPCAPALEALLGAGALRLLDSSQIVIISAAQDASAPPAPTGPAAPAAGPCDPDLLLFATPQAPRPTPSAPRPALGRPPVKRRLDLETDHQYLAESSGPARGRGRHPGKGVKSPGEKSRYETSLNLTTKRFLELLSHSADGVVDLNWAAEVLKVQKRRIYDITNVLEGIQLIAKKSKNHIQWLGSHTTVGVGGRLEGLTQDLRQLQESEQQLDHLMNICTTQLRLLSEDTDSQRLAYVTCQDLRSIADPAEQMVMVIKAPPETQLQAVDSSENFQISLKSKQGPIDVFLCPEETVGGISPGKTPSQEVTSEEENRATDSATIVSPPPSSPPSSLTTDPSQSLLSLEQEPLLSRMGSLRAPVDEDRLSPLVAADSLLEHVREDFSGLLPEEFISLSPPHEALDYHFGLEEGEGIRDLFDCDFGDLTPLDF
# Assay: ATG_E2F_CIS: Attagene CIS-FACTORIAL HepG2 Assay for human E2F Transcription Factor 1 (AID 2282935)
# Details: HepG2 Attagene cis-reporter, E2F reporter RNA transcripts; actives raise or lower the signal
# Procedure, shortened: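 Fluorescent RT-PCR products, digested with HpaI for 2 h at 37 C, are separated by capillary electrophoresis. Source RNA comes from transfected HepG2 cultures treated for 24 h.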
SMILES,outcome,AC50
NC(N)=NC(N)=NCCc1ccccc1,inactive,
CC/C=C\CCOC(=O)C(C)C,inactive,
CC(C)=CCCC(C)=CC(=O)O,inactive,
CCC=C(C)C=O,inactive,
C=C1CC[C@H]2O[C@]2(C)CC[C@@H]2[C@@H]1CC2(C)C,inactive,
CCC(=O)OC/C=C(\C)CCC=C(C)C,inactive,
CCO[Si](CCC#N)(OCC)OCC,inactive,
CC(C)(O)CCc1ccccc1,inactive,
CC(=O)C1C(=O)C=C(C)OC1=O (stereo not given),inactive,
CCc1cccc(O)c1,inactive,
CC(CO)(CO)[N+](=O)[O-],inactive,
C[C@H](CCC(=O)O)[C@H]1CC[C@H]2[C@@H]3CC[C@@H]4C[C@H](O)CC[C@]4(C)[C@H]3CC[C@]12C,,25.3 µM (active)
CCC(C)(C)C1CCC(OC)CC1 (stereo not given),inactive,
C=CC(=O)OCC(CO)(COC(=O)C=C)COC(=O)C=C,,27 µM (active)
CN(C)c1ccc(C=O)cc1,inactive,
CC1=CCC(C(C)(C)O)CC1 (stereo not given),inactive,
CC(=O)CC(=O)N(C)C,inactive,

SMILES,outcome,AC50
CCCc1ccc(O)cc1,inactive,
C=C1CC/C=C(\C)CC[C@@H]2[C@@H]1CC2(C)C,inactive,
C=CC(C)(CCC=C(C)C)OC(=O)CC (stereo not given),inactive,
CCCCCCCCCCOC(=O)c1ccccc1C(=O)OCCCCCCCC,inactive,
CC(O)COCC(C)O (stereo not given),inactive,
O=C1CCCCCCCCCCCC(=O)OCCO1,inactive,
NC(=O)c1c(Cl)cccc1Cl,inactive,
c1ccc2c(c1)-c1ccc3ccc4cccc5cc-2c1c3c45,inactive,
CC1=C(C=O)C(C)(C)CCC1,inactive,
CC(C)OB(OC(C)C)OC(C)C,inactive,
COc1ccc2[nH]cc(CCNC(C)=O)c2c1,inactive,
CCC(=O)OCC=Cc1ccccc1,inactive,
CC(C)CCOC(=O)CC(C)C,inactive,
C#C[C@]1(O)CC[C@H]2[C@@H]3CCc4cc(O)ccc4[C@H]3CC[C@@]21C,inactive,60.4 µM (active)
O=c1cc[nH]cc1,inactive,
CCC(C)(CCCC(C)C)OC(C)=O (stereo not given),inactive,
O=C1OCc2ccccc21,inactive,

# System: not listed separately
# Assay: ATG_E_Box_CIS: Attagene CIS-FACTORIAL HepG2 Assay for human Enhancer Box (E-box) (AID 2282936)
# Details: HepG2 E-box cis-reporter transcription, actives raise or lower the signal
# Procedure, shortened: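 Fluorescent reporter fragments separated by capillary electrophoresis gave the signal; mRNA came from HepG2 cells transfected with cis-element reporters and treated 24 h. Curves fitted bidirectionally relative to DMSO controls.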
SMILES,outcome,AC50
NC(N)=NC(N)=NCCc1ccccc1,inactive,
CC/C=C\CCOC(=O)C(C)C,inactive,
CC(C)=CCCC(C)=CC(=O)O,inactive,
CCC=C(C)C=O,inactive,
C=C1CC[C@H]2O[C@]2(C)CC[C@@H]2[C@@H]1CC2(C)C,inactive,
CCC(=O)OC/C=C(\C)CCC=C(C)C,inactive,
CCO[Si](CCC#N)(OCC)OCC,inactive,
CC(C)(O)CCc1ccccc1,inactive,
CC(=O)C1C(=O)C=C(C)OC1=O (stereo not given),inactive,
CCc1cccc(O)c1,inactive,
CC(CO)(CO)[N+](=O)[O-],inactive,
C[C@H](CCC(=O)O)[C@H]1CC[C@H]2[C@@H]3CC[C@@H]4C[C@H](O)CC[C@]4(C)[C@H]3CC[C@]12C,,64.2 µM (active)
CCC(C)(C)C1CCC(OC)CC1 (stereo not given),inactive,
C=CC(=O)OCC(CO)(COC(=O)C=C)COC(=O)C=C,,22.2 µM (active)
CN(C)c1ccc(C=O)cc1,inactive,
CC1=CCC(C(C)(C)O)CC1 (stereo not given),inactive,
CC(=O)CC(=O)N(C)C,inactive,

SMILES,outcome,AC50
CCCc1ccc(O)cc1,inactive,
C=C1CC/C=C(\C)CC[C@@H]2[C@@H]1CC2(C)C,,94.9 µM (active)
C=CC(C)(CCC=C(C)C)OC(=O)CC (stereo not given),inactive,
CCCCCCCCCCOC(=O)c1ccccc1C(=O)OCCCCCCCC,inactive,
CC(O)COCC(C)O (stereo not given),inactive,
O=C1CCCCCCCCCCCC(=O)OCCO1,inactive,
NC(=O)c1c(Cl)cccc1Cl,inactive,
c1ccc2c(c1)-c1ccc3ccc4cccc5cc-2c1c3c45,inactive,
CC1=C(C=O)C(C)(C)CCC1,inactive,
CC(C)OB(OC(C)C)OC(C)C,inactive,
COc1ccc2[nH]cc(CCNC(C)=O)c2c1,inactive,
CCC(=O)OCC=Cc1ccccc1,inactive,
CC(C)CCOC(=O)CC(C)C,inactive,
C#C[C@]1(O)CC[C@H]2[C@@H]3CCc4cc(O)ccc4[C@H]3CC[C@@]21C,inactive,41.2 µM (active) and 29.9 µM (active)
O=c1cc[nH]cc1,inactive,
CCC(C)(CCCC(C)C)OC(C)=O (stereo not given),inactive,
O=C1OCc2ccccc21,inactive,
